The list is not random: actives were taken first. Their share in the collection is about 3%.
Nrf2 inh = inhibitors of Nrf2 signaling | A549 ARE-Fluc reporter, luciferase luminescence, 18-24 h | Potency, µM (titrated, usually from 46 µM), actives largely listed as inhibitors | 360,000 compounds, 2.1% hits | AID 504444; further: nearly all actives have a fitted effect of over 60% in size
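Reporter: ARE-Fluc in A549. Exposure: 18-24 h, 37 °C, 5% CO2, 5% FBS OPTI-MEM. Readouts: fluorescent cytotoxicity (CellTiter-Fluor), then luminescent Nrf2 signal after BugLite.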
GALK inh = inhibitors of human galactokinase; P51570; Purified GALK, Kinase-Glo residual ATP luminescence; 270,000 compounds, 0.007% hits; Potency, µM (top dose mostly 57.5 µM), usual class: inhibitors; AID 1868
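Luminescence from leftover ATP (Ultra-Glo luciferase/luciferin) served as read-out after a 1 h room-temperature reaction of 5 nM GALK with 35 uM ATP and 100 uM galactose.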
rTrxR1 inhibitor = rat TrxR1 inhibition; recombinant rTrxR1, NADPH fluorescence consumption, selenite substrate; AID 588453; O89049; Potency, µM (doses to about 114 µM), most hits filed as inhibitors; 390,000 compounds, 1% hits; further: nearly all actives have a fitted effect of over 65% in size
Target sequence (O89049 whole entry, looked up): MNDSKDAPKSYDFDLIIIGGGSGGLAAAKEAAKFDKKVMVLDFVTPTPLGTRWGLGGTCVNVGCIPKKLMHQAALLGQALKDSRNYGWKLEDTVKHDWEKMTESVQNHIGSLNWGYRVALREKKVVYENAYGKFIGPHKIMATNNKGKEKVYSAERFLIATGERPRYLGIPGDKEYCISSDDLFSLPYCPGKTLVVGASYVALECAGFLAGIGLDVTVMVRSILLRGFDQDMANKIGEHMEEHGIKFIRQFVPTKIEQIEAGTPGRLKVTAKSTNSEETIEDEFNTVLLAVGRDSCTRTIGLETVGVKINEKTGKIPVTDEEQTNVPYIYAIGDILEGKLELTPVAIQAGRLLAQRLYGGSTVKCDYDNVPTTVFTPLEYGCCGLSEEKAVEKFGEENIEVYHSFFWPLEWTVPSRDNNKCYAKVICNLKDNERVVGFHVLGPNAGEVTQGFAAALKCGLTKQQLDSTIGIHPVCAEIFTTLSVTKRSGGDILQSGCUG
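Rat TrxR1 (90 nM in the dispensed reagent) was pre-reduced with 400 uM NADPH for 5 min at room temperature, then incubated with compound for 15 min. After 400 uM selenite was added, NADPH fluorescence (Ex 340/Em 450 nm) was followed for 8 min.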
Nrf2 activator = activates Nrf2 signaling; AREc32 ARE-luciferase reporter (MCF7-derived line), luminescence, 24 h; Potency, µM (top dose mostly 46.1 µM), most hits filed as activators; 410,000 compounds, 0.31% hits; AID 624171; further: nearly all actives have a fitted effect of over 65% in size
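ARE-driven firefly luciferase activity in AREc32 cells measured after a 24 hr compound exposure at 37 deg C, using Steady-Glo reagent and a 30 min room-temperature hold.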
TrxR1 substrate = rat thioredoxin reductase 1 substrate activity; O89049; purified TrxR1 substrate turnover, NADPH consumption readout; Potency, µM (top dose mostly 114 µM); 390,000 compounds, 0.01% hits; AID 588456; further: nearly all actives have a fitted effect of over 50% in size
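Rat TrxR1, dispensed at 90 nM, was prereduced with 400 uM NADPH (final) for 5 min at ~22 deg C, then incubated with compound 15 min before 400 uM selenite. A first-read NADPH fluorescence drop versus no-compound background flagged substrates.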
A549 viability = A549 cytotoxicity, counter-screen for Nrf2 inhibitors; A549 ARE-Fluc cells, CellTiter-Fluor viability, 18-24 h; Potency, µM (top dose mostly 46 µM), hits mostly inhibitors; 390,000 compounds, 0.16% hits; AID 504648
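A549 ARE_Fluc cells in 5% FBS OPTI-MEM were exposed to compounds in concentration-response for 18-24 h at 37 deg C. Viability was read by CellTiter-Fluor fluorescence (Ex 405/Em 525) after 30 min, before the luciferase read.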
Of the large screens only hits and unclear results are named; the others gave an inactive call. The call rests on the fitted dose curve; in most records, active means well fitted curve in the direction sought with a large enough effect; inconclusive means small, poorly fitted or top-dose-only effect, or another doubt; inactive means no such curve, though single readings can be large; an effect the other way counts as inactive or inconclusive.

CCc1c(C)nc2c(-c3ccccc3)c(C)[nH]n2c1=O	none
COc1cc2c(cc1OC)CN(C(=O)CCOc1ccccc1C)CC2	A549 viability inconclusive
CC(=O)N1CCOc2ccc(S(=O)(=O)N3CCC(C(=O)Nc4ccc(F)cc4)CC3)cc21	Nrf2 inh inconclusive
OC(c1ccccc1)(C1CCCCC1)C(CN1CCOCC1)c1ccccc1 (stereo not given)	none
CCCCCCCCCCOC(=O)Cn1c(COc2ccccc2)[n+](C)c2ccccc21	Nrf2 inh inconclusive
O=Cc1cccc(OC(=O)/C=C/c2ccco2)c1	Nrf2 inh inconclusive, rTrxR1 inhibitor 31.6µM
CCNc1nc(C#N)nc(N2CCOCC2)n1	Nrf2 inh 16µM (no result: GALK inh, Nrf2 activator)
O=S(=O)(c1ccc2c(c1)OCCO2)N1CCN(S(=O)(=O)c2ccc3nc(Cl)c(Cl)nc3c2)CC1	none (no result: GALK inh, rTrxR1 inhibitor, Nrf2 activator, TrxR1 substrate)
CCOc1ccc(Nc2nc(N)c(C(=O)c3ccccc3Cl)s2)cc1	none (no result: GALK inh)
COc1ccc(C2CC(c3cccs3)=NN2C(=O)CSC2=NCCS2)cc1 (stereo not given)	Nrf2 inh 18µM
Cc1cc(C(=O)CSc2nnc(-c3cccs3)o2)c(C)n1-c1ccccc1	Nrf2 inh 21µM
CC(C)(C)c1ccc(N/N=C(\C#N)S(=O)(=O)C(C)(C)C)cc1	Nrf2 inh inconclusive, A549 viability inconclusive
COC(=O)c1scc(-c2ccc(C)cc2)c1S(=O)(=O)Nc1cc(OC)c(OC)c(OC)c1	Nrf2 inh inconclusive, Nrf2 activator inconclusive (no result: GALK inh)
O=c1cc2oc3cc(O)c(O)cc3c(-c3ccccc3[N+](=O)[O-])c-2cc1O	Nrf2 inh 3.26µM, A549 viability 5.17µM
CCc1ccccc1-n1c(SCC(=O)Nc2ccc(C)cc2)nc2n[nH]c(C)c2c1=N	none (no result: Nrf2 inh, GALK inh)
Cc1ccsc1CCN1C(=O)N(c2ccccc2)C(=O)C1CC(=O)Nc1ccc(Cl)cc1 (stereo not given)	Nrf2 inh inconclusive (no result: GALK inh)
CCC(C)N(C(=O)CSc1ncnc2sccc12)C1CCS(=O)(=O)C1 (stereo not given)	none (no result: GALK inh)
COc1ccccc1NC(CC(=O)c1ccccc1)C(=O)OCC(=O)c1ccc(F)cc1 (stereo not given)	Nrf2 inh inconclusive, rTrxR1 inhibitor 35.5µM
Cc1ccc2[nH]c(=O)c3cc(C(=O)N4CCN(c5ccccc5F)CC4)sc3c2c1	none (no result: GALK inh)
CC1CCC(NC(=O)COC(=O)c2ccc3ncsc3c2)CC1 (stereo not given)	none (no result: GALK inh)
CCCOC(=O)c1cccc(Nc2nc(CCC)cc(=O)[nH]2)c1	none (no result: GALK inh)
O=C(Nc1ccc(F)cc1)c1nsc(Cl)c1Cl	Nrf2 inh inconclusive, Nrf2 activator inconclusive
C=COCCCNc1ncnc2sc(-c3ccccc3)cc12	Nrf2 inh 13µM
CCOc1ccc(N(C)S(=O)(=O)c2cc(-c3cc(C)no3)ccc2C)cc1	Nrf2 inh 18µM
Cc1ccc(NS(=O)(=O)c2cccc(C(=O)NC3CCN(Cc4ccccc4)CC3)c2)c(C)c1	Nrf2 inh 21µM, A549 viability inconclusive (no result: GALK inh)
Cc1ccc(S(=O)(=O)N(C)C)cc1NC(=O)C(C)N(C)Cc1sccc1C (stereo not given)	Nrf2 inh 13µM
O=C(Nc1ccc(Cl)cc1)N1CCN(c2ccc3nnc(-c4ccc(F)cc4)n3n2)CC1	Nrf2 inh 21µM, A549 viability inconclusive
Cc1cc(C)n(-c2ccc(C(=O)Nc3cc(S(=O)(=O)N(C)C)ccc3Cl)cc2)n1	Nrf2 inh 18.4µM
Cc1nn(C)c(Cl)c1NC(=O)OCc1ccc(Cl)cc1Cl	Nrf2 inh 16µM
Cc1ccccc1OCCCCn1c(CO)nc2ccccc21	Nrf2 inh 23µM
CC(=O)Nc1ccc(S(=O)(=O)N2CC3(C)CC2CC(C)(C)C3)cc1 (stereo not given)	none
COc1cccc(-c2nc(CS(=O)CC(=O)NCCc3ccccc3)c(C)o2)c1 (stereo not given)	rTrxR1 inhibitor 28µM
CC(C)N(C(=O)[C@H]1C[C@H](CC(=O)NCC23CC4CC(CC(C4)C2)C3)C(=O)N2CCc3c([nH]c4ccc(Cl)cc34)[C@]12C)C(C)C	Nrf2 inh inconclusive, A549 viability inconclusive (no result: GALK inh)
Cc1cccc(-n2c(-c3ccco3)nc3c(cnn3-c3ccccc3C)c2=O)c1	Nrf2 inh 21µM (no result: GALK inh)
CCOCCCNC(=O)c1c[nH]c2ccc(S(=O)(=O)Nc3cccc(Cl)c3C)cc2c1=O	Nrf2 inh inconclusive (no result: GALK inh)
Cc1sc2ncnc(N3CCC(C(=O)Nc4ccc(C#N)cc4)CC3)c2c1C	none (no result: GALK inh)
COCCCNC(=O)CSc1nc(-c2cccc(F)c2)[nH]c1-c1ccccc1	Nrf2 inh 14.6µM (no result: GALK inh)
COc1cccc(C(=O)Nc2ccccc2-c2nnc(-c3cc(OC)ccc3Br)o2)c1	none (no result: GALK inh)
C=CCc1cccc(C=Nc2cc(Br)ccc2O)c1O	Nrf2 inh inconclusive, Nrf2 activator 6.3µM (no result: GALK inh)
Fc1ccc(CSc2ccc3nnc(-c4cccnc4)n3n2)cc1	Nrf2 inh 9.2µM
N#CC1=C(N)C2=CCCC[C@H]2[C@H](c2ccc(Br)cc2)C1(C#N)C#N	rTrxR1 inhibitor 5µM, Nrf2 activator inconclusive
COc1cccc(Cn2c(=O)n(-c3cc(C)cc(C)c3)c(=O)c3oc4ccccc4c32)c1	none (no result: GALK inh)
Cc1ccccc1CS(=O)(=O)Cc1ccc(C(=O)NCc2ccco2)o1	rTrxR1 inhibitor 79µM
CCOC(=O)N1CCN(c2nc(C(F)(F)F)nc3c(C)cc(C)cc23)CC1	Nrf2 inh 23µM
COCCCNC(=O)Cc1c(C)c2cc3c(cc2oc1=O)OC(C)(C)CC3	rTrxR1 inhibitor inconclusive
COc1ccc(C2=Nn3c(nnc3-c3ccccc3Cl)SC2)cc1OC1CCOC1 (stereo not given)	none (no result: GALK inh)
Cc1ccc(C(=O)c2cc([N+](=O)[O-])ccc2N2CC(C)OC(C)C2)cc1 (stereo not given)	none
O=C(CC(CC(=O)c1ccccc1)C(=O)O)c1ccccc1	none
COc1ccccc1-n1c(SCC(=O)NC(C)(C)C)nnc1-c1ccco1	rTrxR1 inhibitor 8.9µM
CCN(CC)C(=O)Cn1c(=O)n(CCCCCC(=O)NCc2ccc(C)cc2)c(=O)c2sccc21	none (no result: GALK inh)
CC[C@]12c3[nH]c4ccc(Cl)cc4c3CCN1C(=O)[C@@H](CC(=O)NCCC1=CCCCC1)C[C@@H]2C(=O)N1CCN(C(=O)c2ccco2)CC1	Nrf2 inh 16.4µM, A549 viability inconclusive (no result: GALK inh)
C=C1C(=O)O[C@@H]2[C@H]3O[C@]3(C)CC/C=C(\C)CC[C@@H]12	rTrxR1 inhibitor 56.2µM, Nrf2 activator inconclusive (no result: GALK inh)
O=C1OC(Nc2ccc(F)c([N+](=O)[O-])c2)c2ccccc21 (stereo not given)	none (no result: GALK inh)
CC(C)(C)C1C/C(=C/c2ccccn2)C(=O)/C(=C/c2ccccn2)C1 (stereo not given)	Nrf2 inh 5.8µM, rTrxR1 inhibitor 35µM, Nrf2 activator inconclusive, A549 viability 5.8µM
Brc1c(C[n+]2ccccc2)nc2ccccn12	rTrxR1 inhibitor inconclusive

Screening data as filed in PubChem.
